Laboratory results reported in PubChem BioAssay (NCATS).
Results filed as inconclusive are left out. Activity calls are given as the source filed them. Unless noted, calls come from the whole dose curve.

Legend:
[1] = target: Bile acid receptor (Homo sapiens) (UniProt Q96RI1); assay: qHTS assay for small molecule antagonists of farnesoid X receptor signaling (AID 588526); note: potency is the fitted concentration of half-maximal effect
Procedure, shortened: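 Antagonist mode: titrated compounds tested against chenodeoxycholic acid stimulation (normalized to 50 uM CDCA and DMSO) in GeneBLAzer HEK293T cells for 16 h. Beta-lactamase read by CCF4 fluorescence; IC50 from Hill fits.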

[2] = target: Glucocorticoid receptor (Homo sapiens) (UniProt P04150); assay: qHTS assay for small molecule agonists of glucocorticoid receptor signaling (AID 588532; active = well fitted curve in the direction sought with a large enough effect in the signal ratio, with a control signal flat; the % refers to the signal ratio;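 note: 100% = dexamethasone at 0.1 µM and 0% = DMSO only wells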); details: HeLa MMTV-bla, beta-lactamase ratio, agonist, 18 h; activation: stronger effect = higher value, percent of dexamethasone control, DMSO zero
Procedure, shortened: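 MMTV-bla HeLa beta-lactamase reporter cells in 1% charcoal/dextran FBS medium, compounds up to 92 uM for 18 h at 37 C, CCF4 readout; normalized to 0.1 uM dexamethasone (100%), EC50 and efficacy from Hill fits.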

[3] = target: Vitamin D3 receptor (Homo sapiens) (UniProt P11473); assay: qHTS assay for small molecule agonists of vitamin D receptor signaling (AID 588543);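 note: 0% = DMSO basal and 100% = reference agonist control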
Procedure, shortened: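 β-lactamase reporter, VDR-UAS-bla HEK293T, agonist mode. Cells plated 5 h at 37 °C, compound titration 16 h at 37 °C, CCF4 dye 2 h RT, ratio 460/530 nm. Hill fit → EC50, efficacy vs 50 nM 1α,25-(OH)2D3.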

[4] = target: Thyroid hormone receptor beta (Homo sapiens) (UniProt P10828); assay: qHTS assay for small molecule agonists of thyroid hormone receptor beta signaling (AID 588545);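 note: 0% = DMSO only and 100% = 10 nM T3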
Procedure, shortened: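 TR-UAS-bla GripTite HEK 293 cells (2500/well, medium with 2% charcoal/dextran FBS) were treated in agonist mode for 18 h at 37 C, titrated. Beta-lactamase was read by CCF4 ratio after 2 h; normalized to 10 nM T3 (100%) and DMSO, Hill-fitted for EC50 and efficacy.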

[5] = qHTS assay for small molecule agonists of the antioxidant response element (ARE) signaling pathway (AID 651741; active = well fitted activation curve with a large enough effect in the signal ratio; the % refers to the signal ratio; note: potency is the fitted concentration of half-maximal effect; for activation: % of control where 0% means no effect)
Procedure, shortened: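 Stably integrated ARE-beta-lactamase reporter HepG2 cells; 16 h compound incubation, 37 C; LiveBLAzer FRET substrate 2 h at room temperature; fluorescence intensity.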

[6] = qHTS assay for small molecule activators of the nuclear factor-kappa B (NF-kB) signaling pathway (AID 651749; active = well fitted activation curve with a large enough effect in the signal ratio; the % refers to the signal ratio; note: series mostly up to about 77 µM; % of control where 0% means no effect); details: NF-kB-bla ME-180 cells, beta-lactamase FRET ratio, 16 h; activation: stronger effect = higher value
Procedure, shortened: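 In this qHTS format, compounds acting as activators increase NF-kB-driven beta-lactamase in ME-180 cells, measured as disrupted FRET after 16 hr exposure at 37C and 5% CO2.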

[7] = qHTS assay for environmental chemicals that activate the Aryl hydrocarbon Receptor (AhR) signaling pathway (AID 651777; active = well fitted curve in the direction sought with a large enough effect; an effect the other way counts as inactive or inconclusive; note: % of control where 0% means no effect; nearly all actives have a fitted effect of over 15% in size); details: 1A2-DRE human hepatoma cells, luciferase, 24 h; activation: stronger effect = higher value
Procedure, shortened: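 Stable CYP1A2 promoter/DRE-luciferase human hepatoma line treated 24 hr; One-Glo luminescence, 30 min RT.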

[8] = target: Peroxisome proliferator-activated receptor alpha (Homo sapiens) (UniProt Q07869); assay: qHTS assay for small molecule agonists of the peroxisome proliferator-activated receptor alpha (PPARalpha) signaling pathway (AID 651778; active = well fitted curve in the direction sought with a large enough effect; an effect the other way counts as inactive or inconclusive; note: % of control where 0% means no effect); details: PathHunter PPARalpha complementation, chemiluminescence, 6 h; max response: stronger effect = higher value
Procedure, shortened: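 Enzyme-fragment complementation assay in which ligand-bound PPARalpha translocates and forms an active enzyme that generates chemiluminescence. Cells were plated overnight, exposed to compound for 6 hr at 37 C, and then given detection reagent for 60 min at room temperature.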

[9] = qHTS assay for small molecule agonists of the antioxidant response element (ARE) signaling pathway measured by Nrf2-dependant transcriptional activity - cell viability counter screen (AID 720653; active = well fitted curve in the direction sought with a large enough effect in the repeat runs; an effect the other way counts as inactive or inconclusive; note: % is set by controls: 0 for no effect and ±100 for the full control effect); details: ARE-bla HepG2 viability, CellTiter-Glo ATP luminescence, 16 h; max response: stronger effect = lower value
Procedure, shortened: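 ARE-bla HepG2 cells treated with compounds for 16 h at 37C; this counter screen measures viability as intracellular ATP by CellTiter-Glo luminescence after 30 min at room temperature.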

[10] = qHTS assay for cell viability of the p53RE-bla HCT-116 cell line (AID 743292; active = well fitted curve in the direction sought with a large enough effect; an effect the other way counts as inactive or inconclusive; note: % is set by controls: 0 for no effect and ±100 for the full control effect; nearly all actives have a fitted effect of over 55% in size)
Procedure, shortened: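 Readout: CellTiter-Glo luminescence after 30 min RT. Treatment: compounds in DMSO, 16 h, 37 C. Cells: CellSensor p53RE-bla HCT-116, 4,000/well, preincubated 5 h.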

[11] = target: Nuclear receptor subfamily 1 group I member 2 (Rattus norvegicus) (UniProt Q9R1A7); assay: qHTS assay for small molecule activators of the rat pregnane X receptor (rPXR) signaling pathway (AID 651751; call rule not given here; note: 0% is about no effect); details: rPXR reporter cells, luciferase (One-Glo), 24 h
[12] = qHTS assay for small molecule activators of the human pregnane X receptor (PXR) signaling pathway (AID 720659; call rule not given here; note: 0% is about no effect)
[13] = target: Glucocorticoid receptor (Homo sapiens) (UniProt P04150); assay: qHTS assay for small molecule antagonists of glucocorticoid receptor signaling (AID 588533; active = well fitted inhibition curve with a large enough effect in the signal ratio, with a control signal flat, not every such curve was filed as active; the % refers to the signal ratio; note: % is set by controls: 0 for no effect and ±100 for the full control effect)
Procedure, shortened: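 Antagonist-mode qHTS: compound titrations added to GRE-bla HeLa cells, then dexamethasone 2 nM final; 18 h, 37 C. CCF4 FRET fluorescence normalized to dexamethasone and DMSO; IC50 from Hill fit.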

[14] = target: Peroxisome proliferator-activated receptor delta (Homo sapiens) (UniProt Q03181); assay: qHTS assay for small molecule agonists of peroxisome proliferator-activated receptor delta signaling (AID 588534);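 note: 0% = DMSO basal wells and 100% = positive control agonist at 10 µM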
Procedure, shortened: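 Agonist-mode beta-lactamase reporter readout (CCF4 dye, 2 h at RT) after 18 h at 37 °C exposure to a titration; Hill-equation fitting gave EC50 and maximal response.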

[15] = qHTS assay for small molecule antagonists of peroxisome proliferator-activated receptor delta signaling (AID 588535; active = well fitted inhibition curve with a large enough effect in the signal ratio, with a control signal flat, not every such curve was filed as active; the % refers to the signal ratio;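 for max response: cells co-treated with a PPAR-delta agonist as stimulator during compound exposure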); details: HEK293T PPARd-UAS-bla, beta-lactamase FRET ratio, 18 h; 460 nm channel
Procedure, shortened: (§1)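 Fluorescence from CCF4-loaded GeneBLAzer PPAR-delta-UAS-bla HEK293T cells (2 hrs RT loading) quantified reporter inhibition after an 18 hr, 37 C compound exposure across a titration.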

[16] = target: Peroxisome proliferator-activated receptor delta (Homo sapiens) (UniProt Q03181); assay: as above
Procedure, shortened: as §1

[17] = target: Peroxisome proliferator-activated receptor gamma (Homo sapiens) (UniProt P37231); assay: qHTS assay for small molecule agonists of peroxisome proliferator-activated receptor gamma signaling (AID 588536; active = well fitted curve in the direction sought with a large enough effect in the signal ratio, with a control signal flat, not every such curve was filed as active; the % refers to the signal ratio;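 note: 0% = DMSO basal wells and 100% = rosiglitazone at 2 µM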)
Procedure, shortened: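 Cells were plated and held 6–6.5 h at 37 C, then compounds were added as a titration series. After a further 16 h, CCF4 dye was loaded for 2 h at room temperature and emission at 460/530 nm recorded.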

[18] = target: Peroxisome proliferator-activated receptor gamma (Homo sapiens) (UniProt P37231); assay: qHTS assay for small molecule antagonists of peroxisome proliferator-activated receptor gamma signaling (AID 588537; active = well fitted inhibition curve with a large enough effect in the signal ratio, with a control signal flat, not every such curve was filed as active; the % refers to the signal ratio;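 note: reporter cells co-stimulated with 50 nM rosiglitazone agonist during compound treatment; % of control where 0% means no effect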)
Procedure, shortened: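 Fluorescence at 460 and 530 nm (405 nm excitation) reported beta-lactamase cleavage of CCF4 after 2 h room-temperature loading. HEK293 reporter cells in 1% charcoal/dextran-treated FBS had received compound and rosiglitazone for 16 h.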

[19] = target: Vitamin D3 receptor (Homo sapiens) (UniProt P11473); assay: qHTS assay for small molecule antagonists of vitamin D receptor signaling (AID 588541);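 note: receptor activated by calcitriol during compound treatment; series mostly up to about 77 µM; % is set by controls: 0 for no effect and ±100 for the full control effect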
Procedure, shortened: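 VDR-UAS-bla HEK293T cells in 2% charcoal-stripped FBS were stimulated with 1-alpha,25-dihydroxyvitamin D3 (3 nM final) plus compound for 16 h at 37 C. The beta-lactamase CCF4 readout was normalized to 50 nM agonist and DMSO, and Hill fits gave IC50.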

[20] = qHTS assay for small molecule agonists of retinoid X receptor alpha signaling (AID 588544); details: HEK293T RXRa-UAS-bla, beta-lactamase reporter, 18 h; 530 nm emission;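 for activation: 0% = DMSO basal wells and 100% = reference agonist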
[21] = target: Retinoic acid receptor RXR-alpha (Homo sapiens) (UniProt P19793); assay: as above
[22] = qHTS assay for small molecule antagonists of retinoid X receptor alpha signaling (AID 588546; active = well fitted inhibition curve with a large enough effect in the signal ratio, with a control signal flat, not every such curve was filed as active; the % refers to the signal ratio;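 note: cells stimulated with 9-cis-retinoic acid as agonist; % is set by controls: 0 for no effect and ±100 for the full control effect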); details: HEK293T RXRa-UAS-bla, beta-lactamase ratio, antagonist mode; measured here: W530 green channel, cytotoxicity proxy
Procedure, shortened: (§2)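 Beta-lactamase reporter inhibition, read as CCF4 fluorescence ratio (ex 405, em 460/530 nm) after 2 h at RT. HEK293T UAS-bla cells, 2500/well, were stimulated with 9-cis-RA at 500 or 100 nM final alongside test compound for 18 h at 37 C.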

[23] = target: Retinoic acid receptor RXR-alpha (Homo sapiens) (UniProt P19793); assay: as above; details: HEK293T RXRa-UAS-bla, beta-lactamase ratio, antagonist mode
Procedure, shortened: as §2

[24] = target: Thyroid hormone receptor beta (Homo sapiens) (UniProt P10828); assay: qHTS assay for small molecule antagonists of thyroid hormone receptor beta signaling (AID 588547; active = well fitted inhibition curve with a large enough effect in the signal ratio, with a control signal flat, not every such curve was filed as active; the % refers to the signal ratio); details: TR-UAS-bla HEK293, beta-lactamase ratio, antagonist mode, 18 h
Procedure, shortened: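 TR-UAS-bla GripTite HEK293 cells in 2% charcoal/dextran FBS medium; compounds 0.59 nM to 92 uM with T3 at 0.4nM final, 18 h at 37 C. Beta-lactamase read by CCF4 fluorescence (460/530 nm); Hill fits gave IC50 and efficacy.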

[25] = qHTS assay for small molecule activators of the p53 signaling pathway (AID 651743; active = well fitted activation curve with a large enough effect in the signal ratio, not every such curve was filed as active; the % refers to the signal ratio; note: series mostly up to about 92 µM; % of control where 0% means no effect); details: HCT-116 p53RE-bla, beta-lactamase FRET ratio, 16 h; activation: stronger effect = higher value
Procedure, shortened: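 Following 16 hours of compound exposure at 37 C, HCT-116 cells bearing the p53RE-bla reporter were loaded with LiveBLAzer B/G FRET substrate for 2 hours at room temperature and fluorescence intensity was recorded.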

[26] = qHTS assay for small molecule agonists of the antioxidant response element (ARE) signaling pathway measured by Nrf2-dependant transcriptional activity (AID 720636; active = well fitted curve in the direction sought with a large enough effect in the repeat runs; an effect the other way counts as inactive or inconclusive;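 note: HepG2 cells with an ARE-driven luciferase reporter; % of control where 0% means no effect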)
Procedure, shortened: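 Reporter gene assay, HepG2 ARE-luc: 16 hr compound, 37 C, 5% CO2; read-out luciferase luminescence.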

[27] = qHTS assay for cell viability of HEK293 cells (AID 743288; active = well fitted curve in the direction sought with a large enough effect; an effect the other way counts as inactive or inconclusive; note: % is set by controls: 0 for no effect and ±100 for the full control effect; nearly all actives have a fitted effect of over 50% in size); details: ATP luminescence (CellTiter-Glo), 18 h; max response: stronger effect = lower value
Procedure, shortened: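 ATP luminescence (CellTiter-Glo) reports metabolically competent cell number after parental HEK293 cells, 2,000/well, were treated with DMSO-dissolved compounds for 18 h at 37 C; reagent incubation 30 min, room temperature.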

[28] = target: Bile acid receptor (Homo sapiens) (UniProt Q96RI1); assay: qHTS assay for small molecule agonists of farnesoid X receptor signaling (AID 588527); details: HEK293T FXR-UAS-bla, beta-lactamase ratio, 16 h; activation: stronger effect = higher value;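 note: series mostly up to about 77 µM; 0% = vehicle basal and 100% = reference agonist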
Procedure, shortened: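 FXR-UAS-bla HEK293T cells (10% dialyzed FBS) preincubated 5-7 h at 37 C, then compounds at up to 92 uM for 16 h at 37 C. CCF4 beta-lactamase read-out after 2 h RT. Normalized to chenodeoxycholic acid (100 uM) and DMSO; Hill fit gave EC50 and efficacy.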

Bile acid receptor (Homo sapiens), sequence (Q96RI1 whole entry, looked up): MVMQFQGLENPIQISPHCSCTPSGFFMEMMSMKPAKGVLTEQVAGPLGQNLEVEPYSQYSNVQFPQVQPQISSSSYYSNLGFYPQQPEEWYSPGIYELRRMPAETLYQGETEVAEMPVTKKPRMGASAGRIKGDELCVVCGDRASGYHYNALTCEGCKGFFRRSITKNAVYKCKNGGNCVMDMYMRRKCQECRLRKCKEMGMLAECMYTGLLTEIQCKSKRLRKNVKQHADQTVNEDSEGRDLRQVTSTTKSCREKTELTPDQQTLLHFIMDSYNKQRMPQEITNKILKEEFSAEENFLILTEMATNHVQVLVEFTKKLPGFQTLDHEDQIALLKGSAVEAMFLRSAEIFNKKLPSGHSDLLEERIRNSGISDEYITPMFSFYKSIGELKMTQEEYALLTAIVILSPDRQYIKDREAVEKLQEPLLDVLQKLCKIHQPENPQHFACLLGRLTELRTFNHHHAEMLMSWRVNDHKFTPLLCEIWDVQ
Retinoic acid receptor RXR-alpha (Homo sapiens), sequence (P19793 whole entry, looked up): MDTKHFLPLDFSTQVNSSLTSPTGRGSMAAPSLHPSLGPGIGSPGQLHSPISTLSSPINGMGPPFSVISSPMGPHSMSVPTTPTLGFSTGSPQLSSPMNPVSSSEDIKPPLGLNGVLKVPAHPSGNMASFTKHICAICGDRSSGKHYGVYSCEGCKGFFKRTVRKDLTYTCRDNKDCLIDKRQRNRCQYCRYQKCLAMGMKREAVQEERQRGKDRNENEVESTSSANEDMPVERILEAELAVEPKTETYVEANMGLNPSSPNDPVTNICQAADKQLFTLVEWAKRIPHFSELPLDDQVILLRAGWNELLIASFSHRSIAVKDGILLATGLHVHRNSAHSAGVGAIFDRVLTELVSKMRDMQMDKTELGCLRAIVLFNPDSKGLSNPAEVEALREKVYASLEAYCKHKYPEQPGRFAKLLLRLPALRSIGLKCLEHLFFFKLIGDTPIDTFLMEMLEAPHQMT
Peroxisome proliferator-activated receptor gamma (Homo sapiens), sequence (P37231 whole entry, looked up): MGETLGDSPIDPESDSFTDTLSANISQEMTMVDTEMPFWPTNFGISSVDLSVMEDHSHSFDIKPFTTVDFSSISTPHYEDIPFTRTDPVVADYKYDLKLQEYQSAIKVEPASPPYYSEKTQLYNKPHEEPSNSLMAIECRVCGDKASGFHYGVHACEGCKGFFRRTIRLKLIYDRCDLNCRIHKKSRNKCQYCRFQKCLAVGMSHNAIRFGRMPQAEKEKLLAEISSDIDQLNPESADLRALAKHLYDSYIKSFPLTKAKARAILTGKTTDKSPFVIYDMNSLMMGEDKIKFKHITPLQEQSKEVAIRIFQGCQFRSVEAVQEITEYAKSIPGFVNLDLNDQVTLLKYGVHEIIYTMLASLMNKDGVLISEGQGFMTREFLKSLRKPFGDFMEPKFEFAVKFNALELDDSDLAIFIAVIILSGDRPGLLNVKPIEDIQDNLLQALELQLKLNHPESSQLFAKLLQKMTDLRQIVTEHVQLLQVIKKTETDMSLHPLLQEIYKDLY
Vitamin D3 receptor (Homo sapiens), sequence (P11473 whole entry, looked up): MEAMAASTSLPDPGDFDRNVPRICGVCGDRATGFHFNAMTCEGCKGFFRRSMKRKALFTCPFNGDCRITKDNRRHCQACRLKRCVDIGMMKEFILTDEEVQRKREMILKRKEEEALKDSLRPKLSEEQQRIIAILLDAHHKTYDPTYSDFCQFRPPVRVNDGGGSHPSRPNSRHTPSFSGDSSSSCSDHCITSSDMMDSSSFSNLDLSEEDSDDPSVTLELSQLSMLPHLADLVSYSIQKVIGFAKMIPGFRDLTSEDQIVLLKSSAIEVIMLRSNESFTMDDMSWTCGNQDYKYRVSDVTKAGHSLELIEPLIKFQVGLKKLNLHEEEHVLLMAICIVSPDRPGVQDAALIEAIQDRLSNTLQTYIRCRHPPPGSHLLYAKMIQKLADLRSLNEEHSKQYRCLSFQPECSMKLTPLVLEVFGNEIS
Thyroid hormone receptor beta (Homo sapiens), sequence (P10828 whole entry, looked up): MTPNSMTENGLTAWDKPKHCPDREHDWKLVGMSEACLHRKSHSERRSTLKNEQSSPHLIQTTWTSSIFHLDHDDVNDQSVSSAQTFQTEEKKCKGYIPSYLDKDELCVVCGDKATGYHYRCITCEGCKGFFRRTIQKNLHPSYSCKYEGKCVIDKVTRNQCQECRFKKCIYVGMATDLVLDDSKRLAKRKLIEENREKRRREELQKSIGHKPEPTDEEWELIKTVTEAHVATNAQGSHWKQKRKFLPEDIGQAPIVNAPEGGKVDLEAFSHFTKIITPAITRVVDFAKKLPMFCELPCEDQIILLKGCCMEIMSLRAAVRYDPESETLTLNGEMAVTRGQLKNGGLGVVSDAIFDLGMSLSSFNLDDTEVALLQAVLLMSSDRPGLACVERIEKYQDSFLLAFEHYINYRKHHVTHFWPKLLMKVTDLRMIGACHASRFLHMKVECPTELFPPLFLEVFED
Peroxisome proliferator-activated receptor alpha (Homo sapiens), sequence (Q07869 whole entry, looked up, the tested form may be a part): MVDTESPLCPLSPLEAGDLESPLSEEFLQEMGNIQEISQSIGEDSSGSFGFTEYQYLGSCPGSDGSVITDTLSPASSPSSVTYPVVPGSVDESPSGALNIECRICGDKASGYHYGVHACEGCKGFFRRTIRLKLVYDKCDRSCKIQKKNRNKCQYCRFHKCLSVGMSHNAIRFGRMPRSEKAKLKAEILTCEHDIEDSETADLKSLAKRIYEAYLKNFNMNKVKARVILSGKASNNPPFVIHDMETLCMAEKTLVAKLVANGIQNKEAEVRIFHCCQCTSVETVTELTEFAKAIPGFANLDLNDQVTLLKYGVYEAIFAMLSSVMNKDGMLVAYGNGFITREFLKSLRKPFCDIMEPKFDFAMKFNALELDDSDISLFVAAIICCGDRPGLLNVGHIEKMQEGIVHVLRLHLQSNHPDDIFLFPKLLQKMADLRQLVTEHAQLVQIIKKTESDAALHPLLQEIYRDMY
Nuclear receptor subfamily 1 group I member 2 (Rattus norvegicus), sequence (Q9R1A7 whole entry, looked up): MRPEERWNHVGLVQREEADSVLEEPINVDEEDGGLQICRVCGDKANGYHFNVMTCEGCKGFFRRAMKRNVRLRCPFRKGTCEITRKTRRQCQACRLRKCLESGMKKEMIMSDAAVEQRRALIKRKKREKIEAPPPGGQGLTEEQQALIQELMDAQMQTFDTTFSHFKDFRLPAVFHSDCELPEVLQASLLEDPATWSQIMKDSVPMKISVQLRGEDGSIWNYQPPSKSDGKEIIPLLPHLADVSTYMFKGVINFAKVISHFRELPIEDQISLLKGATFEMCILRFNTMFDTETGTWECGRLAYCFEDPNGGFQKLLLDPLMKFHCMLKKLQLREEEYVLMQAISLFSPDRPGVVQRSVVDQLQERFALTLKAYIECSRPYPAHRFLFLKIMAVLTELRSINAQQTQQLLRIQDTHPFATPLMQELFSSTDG
Peroxisome proliferator-activated receptor delta (Homo sapiens), sequence (Q03181 whole entry, looked up): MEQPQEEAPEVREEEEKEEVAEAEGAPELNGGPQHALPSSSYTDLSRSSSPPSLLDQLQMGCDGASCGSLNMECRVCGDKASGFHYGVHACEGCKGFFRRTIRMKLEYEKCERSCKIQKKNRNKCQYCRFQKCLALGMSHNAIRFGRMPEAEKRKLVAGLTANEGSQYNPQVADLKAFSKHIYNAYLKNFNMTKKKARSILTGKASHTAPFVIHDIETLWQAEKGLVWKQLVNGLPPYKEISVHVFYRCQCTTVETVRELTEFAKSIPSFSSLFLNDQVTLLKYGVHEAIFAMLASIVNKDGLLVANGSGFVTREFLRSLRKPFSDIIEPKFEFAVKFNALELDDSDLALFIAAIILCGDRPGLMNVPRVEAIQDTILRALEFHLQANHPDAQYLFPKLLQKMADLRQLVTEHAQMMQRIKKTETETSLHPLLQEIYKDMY
Glucocorticoid receptor (Homo sapiens), sequence (P04150 whole entry, looked up): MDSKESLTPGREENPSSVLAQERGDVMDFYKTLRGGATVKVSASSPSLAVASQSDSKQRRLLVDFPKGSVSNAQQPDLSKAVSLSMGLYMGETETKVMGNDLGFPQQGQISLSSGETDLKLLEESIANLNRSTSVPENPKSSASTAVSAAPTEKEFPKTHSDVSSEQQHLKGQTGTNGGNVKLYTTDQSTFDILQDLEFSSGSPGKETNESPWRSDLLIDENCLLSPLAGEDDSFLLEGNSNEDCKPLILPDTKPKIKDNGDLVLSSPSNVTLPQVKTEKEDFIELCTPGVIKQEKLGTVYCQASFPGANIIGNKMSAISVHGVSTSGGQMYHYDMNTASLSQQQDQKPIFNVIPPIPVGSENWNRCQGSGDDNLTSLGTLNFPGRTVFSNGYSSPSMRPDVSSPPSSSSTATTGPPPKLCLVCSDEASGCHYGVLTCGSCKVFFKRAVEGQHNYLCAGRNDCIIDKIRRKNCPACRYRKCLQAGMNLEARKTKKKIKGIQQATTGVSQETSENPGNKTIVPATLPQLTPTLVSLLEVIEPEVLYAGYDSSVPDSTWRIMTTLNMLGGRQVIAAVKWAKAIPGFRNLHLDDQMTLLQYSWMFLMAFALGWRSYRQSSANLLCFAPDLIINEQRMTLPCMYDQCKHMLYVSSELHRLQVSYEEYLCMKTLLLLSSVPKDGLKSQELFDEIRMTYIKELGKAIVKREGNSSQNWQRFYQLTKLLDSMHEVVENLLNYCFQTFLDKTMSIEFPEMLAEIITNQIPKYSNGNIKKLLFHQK

Compound: O=C/C(Cl)=C(/Cl)C(=O)O
- Potency [1]: 44.7 µM (active)
- activation [2]: -13.8% (inactive)
- outcome [3]: inactive
- Potency [4]: inactive
- Potency [5]: 30.6 µM (active)
- activation [6]: 1.31% (inactive)
- activation [7]: 5.71% (inactive)
- max response [8]: -1.15% (inactive)
- max response [9]: -4.23% (inactive)
- Potency [10]: inactive
- max response [11]: -11.2% (inactive)
- outcome [12]: inactive

Compound: CN1COCN(Cc2cnc(Cl)s2)/C1=N\[N+](=O)[O-]
- Potency [1]: inactive
- activation [2]: -3.49% (inactive)
- Potency [13]: inactive
- outcome [14]: inactive
- max response [15]: -72.6%
- Potency [16]: inactive
- Potency [17]: inactive
- Potency [18]: inactive
- Potency [19]: inactive
- outcome [3]: inactive
- max response [20]: -27.5%
- Potency [21]: inactive
- max response [22]: -4.43%
- max response [23]: 2.74% (inactive)
- activity change % (negative = inhibition) [24]: -19.4% (inactive)
- activation [25]: -3.46% (inactive)
- activation [6]: 0.219% (inactive)
- activation [7]: -0.335% (inactive)
- max response [8]: -1.32% (inactive)
- Potency [26]: inactive
- max response [9]: -21.4% (inactive)
- max response [27]: -0.262% (inactive)
- max response [11]: -0.267% (inactive)
- outcome [12]: inactive

Compound: CCC(C)c1ccc(O)cc1 (centres undefined)
- Potency [1]: inactive
- activation [28]: -4.25% (inactive)
- activation [2]: 2.12% (inactive)
- max response [20]: -6.05%
- Potency [21]: inactive
- Potency [4]: inactive
- max response [22]: -3.19%
- max response [23]: -17.8% (inactive)
- activity change % (negative = inhibition) [24]: 6.18% (inactive)
- activation [6]: -0.802% (inactive)
- max response [8]: -0.201% (inactive)
- Potency [26]: inactive
- max response [9]: -2.59% (inactive)
- max response [27]: -7.5% (inactive)
- Potency [10]: inactive
- max response [11]: -4.44% (inactive)
- outcome [12]: inactive

Compound: COC(=O)C(C)Oc1ccc(Oc2ccc(Cl)cc2Cl)cc1 (centres undefined)
- Potency [1]: inactive
- activation [28]: -6.35% (inactive)
- activation [2]: -5.37% (inactive)
- outcome [14]: inactive
- Potency [21]: inactive
- Potency [4]: inactive
- max response [22]: -8.87%
- max response [23]: -16.7% (inactive)
- activity change % (negative = inhibition) [24]: 8.67% (inactive)
- activation [25]: -3.5% (inactive)
- activation [6]: -0.397% (inactive)
- activation [7]: -0.824% (inactive)
- Potency [26]: inactive
- max response [9]: -5.74% (inactive)
- max response [27]: -4.71% (inactive)
- Potency [10]: inactive
- max response [11]: -0.585% (inactive)
- outcome [12]: inactive

Compound: Nc1nc(N)nc(N)n1
- Potency [1]: inactive
- activation [28]: 0.442% (inactive)
- outcome [14]: inactive
- max response [15]: 16%
- Potency [16]: inactive
- Potency [17]: inactive
- Potency [18]: inactive
- Potency [19]: inactive
- outcome [3]: inactive
- Potency [21]: inactive
- Potency [4]: inactive
- max response [22]: -0.207%
- max response [23]: -7.03% (inactive)
- activity change % (negative = inhibition) [24]: -6.25% (inactive)
- Potency [5]: inactive
- activation [25]: -2.16% (inactive)
- max response [8]: -3.29% (inactive)
- Potency [26]: inactive
- max response [9]: -2.99% (inactive)
- max response [27]: -12% (inactive)
- Potency [10]: inactive
- max response [11]: -3.43% (inactive)
- outcome [12]: inactive
